This experiment can be described thus: NCI Yeast Anticancer Drug Screen. Data for the wt2 strain (AID 169).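 Further: 0% = growth of vehicle-treated yeast cultures.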 The following applies: S. cerevisiae wt2 strain growth inhibition, hits give high values. As for the experimental part:
Growth inhibition of yeast strains with defined genetic alterations is measured as a screen for potential anti-cancer activity. Selected strains with alterations in DNA damage repair or cell cycle control were exposed to compounds and growth inhibition was measured relative to vehicle treated controls. The strain used in this assay is wt2

About 79,000 compounds went through this panel and 15% of them were active in at least one assay; those are over-represented in the sample as a whole. A number with no mark means an inactive call. Calls of active or inactive are those of the source. No stated cut-off is given here; in the data, active means growth inhibition above about 70%; inactive means the rest.

For `Cn1c2ccccc2c(=O)c2cc(NC(=O)CCCCC(=O)Nc3ccc4c(c3)c(=O)c3ccccc3n4C)ccc21`, the growth inhibition is, setting by setting: (at 1.2 µM) -3%; (at 3.7 µM) -2%; (at 11.0 µM) -1%; (at 33.0 µM) 10%; (at 100.0 µM) 40%.

On to `S=C(N/N=C/c1ccccn1)Nc1ccc(Cl)cc1`, for which the growth inhibition is -6% (at 1.2 µM); -6% (at 3.7 µM); -4% (at 11.0 µM); 9% (at 33.0 µM); 39% (at 100.0 µM).

With `CC(=O)Oc1ccc2c(c1)Cc1cc(N=C3C=CC(=O)O3)ccc1-2`, the growth inhibition was 3% (at 1.2 µM); 36% (at 3.7 µM); 99% (active) (at 11.0 µM); 99% (active) (at 33.0 µM); 96% (active) (at 100.0 µM).

Consider `COc1ccc(/C(C)=N/OC(=O)c2c(-c3ccccc3Cl)noc2C)cc1CN1CCOCC1`, for which the growth inhibition reads like this: (at 1.2 µM) -18%; (at 3.7 µM) -27%; (at 11.0 µM) -21%; (at 33.0 µM) -7%; (at 100.0 µM) 65%.

As to `Cc1ccc(NN(NC(=O)OC(C)C)C(=O)OC(C)C)cc1`, the growth inhibition (at 1.2 µM) is -1%; the growth inhibition (at 3.7 µM) was -1%; the growth inhibition (at 11.0 µM) was 0%; the growth inhibition (at 33.0 µM) is 7%; the growth inhibition (at 100.0 µM) is 11%.

As to `Cc1ccc(N)c(S)c1`, the growth inhibition is -48% (at 1.2 µM); -25% (at 3.7 µM); -4% (at 11.0 µM); 93% (active) (at 33.0 µM); 99% (active) (at 100.0 µM).

`O=CNc1ccc2c(c1)C(=O)c1ccccc1-2`: the growth inhibition runs as follows: (at 1.2 µM) -2%; (at 3.7 µM) 0%; (at 11.0 µM) 8%; (at 33.0 µM) 48%; (at 100.0 µM) 96% (active).

As to `COc1ccc(-c2cn(-c3ccc(I)cc3)c3ncnc(N)c23)cc1`, the growth inhibition was -4% (at 1.2 µM); -8% (at 3.7 µM); -10% (at 11.0 µM); -8% (at 33.0 µM); -8% (at 100.0 µM).

(Values after PubChem BioAssay (NCI).)
